# Laboratory results: PubChem BioAssay (NCI)
# The panel holds about 83,000 compounds, 20% with a hit somewhere; the sample as a whole holds those more often.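 The endpoint reported here, percent growth, reads 100 for growth as untreated, 0 for no net growth and -100 for all cells dead.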 Values without a mark were called inactive. The source made the active and inactive calls. How the source made its calls: active means growth percent below 10; inactive means the rest.
# Tests used:
# Assay in all cases: NCI-60 one-dose screen, 48 h (100 = growth as untreated, 0 = no growth, -100 = all killed)
# Conditions in all cases: 10 µM unless noted
# [1] = tested on: SR leukemia
# [2] = tested on: RPMI-8226 leukemia
# [3] = tested on: OVCAR-8 ovarian
# [4] = tested on: OVCAR-5 ovarian
# [5] = tested on: OVCAR-4 ovarian
# [6] = tested on: SK-OV-3 ovarian
# [7] = tested on: IGROV1 ovarian
# [8] = tested on: OVCAR-3 ovarian
# [9] = tested on: HS 578T breast
# [10] = tested on: NCI/ADR-RES ovarian
Compound,growth [1],growth [2],growth [3],growth [4],growth [5],growth [6],growth [7],growth [8],growth [9],growth [10]
Cc1c2ccncc2c(C)c2c1c1cc(CO)ccc1n2C,-4.24% (active),-17.1% (active),6.79% (active),-15.8% (active),-3.73% (active),-2.65% (active),-8.24% (active),-24.2% (active),24.3%,4.56% (active)
COc1ccc(Nc2ncccc2/C=C/C(=O)c2cc(OC)c(OC)c(OC)c2)cc1,-22.4% (active),-25.3% (active),-33.8% (active),-15.4% (active),29%,64.6%,-2.98% (active),-88.2% (active),37.8%,14%
O=c1c2ccccc2c(=O)c2c1sc1c(=O)c3ccc(O)cc3c(=O)c12,-16.6% (active),-38.6% (active),-11.5% (active),-74.7% (active),-90.2% (active),-92.1% (active),-24% (active),-57.1% (active),-5.23% (active),-14.1% (active)
O=c1c2c3c(sc2n2c(-c4cc(-c5ccccc5)no4)nnc2n1Cc1ccccc1)CCCC3,55.7%,53.5%,40.9%,82.8%,87.6%,124%,-11.9% (active),78.7%,101%,80.6%
CN1CCN(C(=O)[C@@]2(C)CC[C@]3(C)CC[C@]4(C)C(=CC[C@@H]5[C@@]6(C)CCC(=O)NC(C)(C)[C@@H]6CC[C@]54C)[C@@H]3C2)CC1,-10.4% (active),20.6%,64.1%,83.8%,50.6%,53.8%,63.8%,57.8%,55.2%,59.6%
CN(Cc1ccccc1)c1nc(Cl)c(C2CC(c3ccccc3)=NN2c2ccccc2)s1 (stereo not given),90.8%,84.8%,91.5%,104%,88.5%,85.3%,97.2%,105%,103%,98.1%
NC(=O)c1cnc(Nc2cccc(N)c2)nc1NCCCNC(=O)C1CCC1,77.1%,97.3%,71.1%,119%,88.5%,27.1%,65.8%,82.6%,72.8%,108%
Cc1ccc2nc(NC(=O)CSc3nc(-c4ccccc4)c(C#N)c4nnnn34)sc2c1,72.8%,117%,108%,113%,101%,100%,102%,122%,98%,106%
C=C1C(=O)O[C@H]2[C@H]1CC/C(COC(=O)CSCSCC(=O)OC/C1=C/CC[C@@]3(C)O[C@H]3[C@H]3OC(=O)C(=C)[C@@H]3CC1)=C\CC[C@@]1(C)O[C@@H]21,-16.4% (active),-31.2% (active),5.96% (active),30.1%,50.5%,104%,0.96% (active),-21.4% (active),23.1%,62.4%
CCOC(=O)C(=CNc1cnc(Nc2ccc(N3CCOCC3)cc2)nc1Oc1ccc(OC)cc1)C(=O)OCC,31.6%,42.2%,43.1%,71.5%,-43.1% (active),55.5%,26.8%,-9.17% (active),35%,54.4%
Cn1ccc(=O)nc1,68.7%,101%,78.7%,74.5%,76.1%,93%,79%,115%,132%,93.4%
C=C1C(=O)O[C@H]2[C@H]1CC/C(COC(=O)NCc1ccc(Cn3c(=O)sn(-c4ccc(C#N)cc4)c3=O)cc1)=C\CC[C@@]1(C)O[C@@H]21,55%,6.41% (active),74.1%,86%,46.5%,93.1%,57.8%,-39.5% (active),99.4%,103%
CC(C)(C)n1cc(-c2ccnc(NCCCNS(=O)(=O)c3cccc4ccccc34)c2)c(-c2cccc(F)c2)n1,27.8%,65.4%,81.4%,91.9%,78.1%,91.9%,78.9%,90.1%,91.4%,78.2%
COc1ccc(/C(C)=C(\c2ccc(Cl)cc2)c2ccc(OCCN3CCCCC3)cc2)cc1,-7.55% (active),7.75% (active),69.6%,67.9%,59.9%,77.5%,64.5%,74.9%,63.6%,76.8%
CCN1C2CCC1/C(=C\c1ccc(F)cc1)C(=O)/C2=C/c1ccc(F)cc1,24.5%,18.5%,12.5%,73.4%,47.3%,62%,45.7%,11%,66.3%,17.4%
S=C(c1ccc2c(c1)OCO2)N1CCN(c2cccc(Cl)c2)CC1,11.9%,24.6%,38.8%,44%,46.3%,20.6%,37%,-33.7% (active),-1.66% (active),-13% (active)
CCOC(=O)c1ccccc1-c1c2ccc(=[N+](C)C)cc-2oc2cc(N(C)C)ccc12,21.9%,13.8%,2.69% (active),4.53% (active),17.9%,-2.61% (active),18.4%,11.1%,26.1%,102%
O=C(/C=C/c1cccc(Cl)c1Cl)Nc1ncc(Cc2ccccc2Cl)s1,19.1%,35.4%,73.6%,80.1%,70.2%,70.4%,39.3%,11.3%,38%,31%
CC1CCN(C(=S)SCC(=O)NC(=O)c2ccccc2)CC1,80.6%,102%,112%,101%,96.6%,104%,107%,111%,102%,105%
COc1ccc(NC(=O)Nc2ccc(OCCCCCC(=O)NO)cc2)cc1,71.6%,97.8%,87.8%,113%,122%,97.1%,115%,103%,94.1%,99.6%
O=C1/C(=C/c2ccccn2)NC(=S)N1c1ccccc1Cl,19.3%,52.8%,30.4%,68.4%,34.9%,111%,46.1%,53.7%,72.5%,50.8%
c1ccc2c(c1)CCCc1nnc3nc4ccccc4n3c1-2,20.5%,31.6%,38.5%,37.8%,17.9%,50.3%,43.7%,23.6%,77.1%,24.6%
Nc1[nH]c(=S)nc2oc(-c3ccccc3)c(-c3ccccc3)c12,93.8%,99.8%,101%,98.2%,97.2%,103%,100%,102%,91.1%,98.9%
CCN1C(=O)N(CC)C2C1NC(=S)N2/N=C/c1ccc(OC)cc1 (stereo not given),24.1%,85.4%,70.4%,82.7%,81%,57%,44.9%,17.1%,47.5%,57.4%
COc1cccc(/C=C/C(=O)c2cccc(Nc3nc(Nc4ccccc4)nc(Nc4ccccc4)n3)c2)c1,42.4%,-55.2% (active),77.7%,89%,84.1%,101%,77.5%,76.6%,81.5%,83.4%
CCN(CC)Cc1cc(Nc2ccnc3cc(Cl)ccc23)ccc1O,82.7%,93.3%,100%,97.7%,94.4%,116%,88.4%,88.5%,91.6%,93.9%
